Screens from PubChem BioAssay.
The sample as a whole holds a higher share of hits than the screen did.
nsP2pro primary: inhibitors of chikungunya virus nsP2 protease; AID 1964107; FRET peptide cleavage, nsP2pro, fluorescence 1 h; actives 1.1% (n = 31,000); Potency, µM (titrated, usually from 24.9 µM), for the others: at the highest dose activity change, negative = inhibition, hits mostly inhibitors; also: nearly all actives have a fitted effect of over 60% in size
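Purified recombinant nsP2pro (150 nM final) in 10 mM Tris-HCl pH 8.0 with 0.01% Tween 20 was preincubated 15 min at room temperature with compound (7 concentrations, up to 25 uM). FRET peptide 2 substrate (2.5 uM final) was then added; fluorescence was read after 1 h.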
nsP2 cell sec: secondary cell-based test for CHIKV nsP2 protease inhibitors; actives 10% (n = 450); Potency, µM (titrated, usually from 51.1 µM), for the others: top-dose activity change, negative = inhibition, actives largely listed as inhibitors; cell-based CHIKV nsP2 protease reporter assay; shares compounds with nsP2pro primary; also: nearly all actives have a fitted effect of over 70% in size
Target sequence (Q8JUX6 220-798 limits assumed): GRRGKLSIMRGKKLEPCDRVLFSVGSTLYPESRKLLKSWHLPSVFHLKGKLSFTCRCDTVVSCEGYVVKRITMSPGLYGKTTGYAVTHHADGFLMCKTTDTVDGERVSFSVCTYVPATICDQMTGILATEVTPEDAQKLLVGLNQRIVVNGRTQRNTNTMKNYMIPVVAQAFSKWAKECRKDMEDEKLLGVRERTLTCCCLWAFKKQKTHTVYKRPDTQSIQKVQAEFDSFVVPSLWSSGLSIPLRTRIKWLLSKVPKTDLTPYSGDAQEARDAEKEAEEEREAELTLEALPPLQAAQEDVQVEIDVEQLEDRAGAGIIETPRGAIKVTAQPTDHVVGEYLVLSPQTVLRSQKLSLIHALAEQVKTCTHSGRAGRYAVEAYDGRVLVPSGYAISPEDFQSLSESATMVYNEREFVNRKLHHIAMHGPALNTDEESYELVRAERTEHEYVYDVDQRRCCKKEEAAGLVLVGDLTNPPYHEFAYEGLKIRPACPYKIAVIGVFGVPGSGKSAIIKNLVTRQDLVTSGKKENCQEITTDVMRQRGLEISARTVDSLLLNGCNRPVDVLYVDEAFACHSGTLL
CHIKV NSP2 FL: full-length CHIKV NSP2 protease inhibition, selectivity; shares compounds with nsP2pro primary; Full-length CHIKV NSP2 protease enzymatic counterscreen; Potency, µM (highest dose often 50.7 µM), for inactives: at the highest dose activity change, negative = inhibition, most hits filed as inhibitors; actives 39% (n = 410); also: nearly all actives have a fitted effect of over 65% in size
Furin counterscr: human furin inhibition, counterscreen for nsP2pro inhibitors; AID 1964102; Potency, µM (top dose mostly 50.6 µM), for the others: at the top dose activity change, negative = inhibition, actives largely listed as inhibitors; Recombinant human furin enzymatic counterscreen, fluorogenic substrate; actives 6% (n = 410); shares compounds with nsP2pro primary
nsP2 NS23 pep: nsP2pro inhibition on native NS2/3 peptide substrate; AID 1964103; shares compounds with nsP2pro primary; Purified CHIKV nsP2 protease, endogenous NS2/3 peptide cleavage; Potency, µM (highest dose often 51 µM), inactives show top-dose activity change, negative = inhibition, hits mostly inhibitors; actives 34% (n = 410); also: nearly all actives have a fitted effect of over 55% in size
Papain counter: selectivity counter-screen for CHIKV nsP2 protease inhibitors: papain. purified papain protease activity, enzymatic inhibition. AID 1964104. actives 5% (n = 410). shares compounds with nsP2pro primary. Potency, µM (titrated, usually from 51 µM), without a hit: at the top dose activity change, negative = inhibition, hits mostly inhibitors
nsP2pro conf qHTS: CHIKV nsP2 protease inhibition, confirmatory qHTS | shares compounds with nsP2pro primary | CHIKV nsP2 protease enzymatic activity, qHTS | Potency, µM (titrated, usually from 25.5 µM), without a hit: top-dose activity change, negative = inhibition, usual class: inhibitors | actives 43% (n = 410); also: nearly all actives have a fitted effect of over 75% in size
HCV NS3 counter: inhibits HCV NS3/4A protease in an nsP2pro selectivity counterscreen | Potency, µM (titrated, usually from 50.9 µM), actives largely listed as inhibitors | AID 1964106 | actives 20% (n = 410) | shares compounds with nsP2pro primary | HCV NS3/4A protease biochemical counterscreen; also: nearly all actives have a fitted effect of over 55% in size
Active calls of the source: *; i = inactive; ? = inconclusive; ! = not confirmed by another sample; [ ] = dose if it differs, or a comment. Calls follow the shape of the full dose curve. % is scaled to controls: 0 for no effect and ±100 for the full control effect; potency is read from the fitted curve at half-maximal effect.

SMILES	nsP2pro primary	others
Cc1ccc(-c2cc(C(=O)Nc3ccc(-n4cncn4)cc3)c3ccccc3n2)cc1C	i
N#Cc1ccc(-c2ccc(CNc3ccc(C4CCNCC4)cc3)o2)cc1	-8.0%
CC(C)c1ccccc1-c1ncc(F)c(NC2(c3ccc(-c4cccnc4)cc3)CC2)n1	0.3%
Cc1ccc(S(=O)(=O)c2nc(-c3ccccc3F)oc2NCc2ccccc2)cc1	-2.2%
Cc1coc2c1C(=O)C(=O)c1c-2ccc2c1CCCC2(C)C	?	nsP2 cell sec=-8.1%;CHIKV NSP2 FL=11.6µM*;Furin counterscr=-15.4%;nsP2 NS23 pep=?;Papain counter=?;nsP2pro conf qHTS=?;HCV NS3 counter=i
N[C@@H](Cc1ccc(O)c(O)c1)C(=O)O	11.6%[0.199 µM]
Clc1cc2c(NC3CCCC3)nnc(-c3ccncc3)c2cc1Cl	10.7%[10 µM]
O=C(Nc1ccccc1)Nc1ccc(-c2ccc(C(=O)C3CCCC3C(=O)O)cc2)cc1 (centres undefined)	98.6%
CC(C)c1ccccc1-c1nc(NCc2ccc(-c3cccnc3)cc2)c2ccsc2n1	-17.6%
CCOC(=O)C1CCN(c2ccc(NCc3ccc(-c4ccc(C#N)cc4)o3)cc2)CC1	4.47µM*	nsP2 cell sec=20.6µM*;CHIKV NSP2 FL=?;Furin counterscr=-9.0%;nsP2 NS23 pep=?;Papain counter=-15.5%;nsP2pro conf qHTS=-19.7%;HCV NS3 counter=3.66µM*
C[C@@H](Oc1cc(-n2cnc3ccc(OC4CCN(C)CC4)cc32)sc1C(N)=O)c1ccccc1Cl	90.3%
O=C1Nc2ccccc2/C1=C\c1ccc(C(=O)O)cc1	i
Cc1cc(C)nc(NC(=S)N2CCN(c3ccc(C(=O)O)cc3)CC2)c1	-3.6%
COc1cccc(CNc2ccc(S(=O)(=O)Nc3ncc(C)s3)cc2)c1O	1.1%
CCOC(=O)OCC/C(SC(=O)OCC)=C(\C)N(C=O)Cc1cnc(C)nc1N	0.0%
CC(=O)OC1CC(O)C2(C)C(CC(OC(C)=O)C3(C)C2CCC2(C)C(c4ccoc4)C(=O)C4OC423)C1(C)C (centres undefined)	?	nsP2 cell sec=11.7%[17.6 µM];CHIKV NSP2 FL=-18.0%[17.3 µM];Furin counterscr=-9.3%[17.3 µM];nsP2 NS23 pep=-8.8%[17.2 µM];Papain counter=-12.5%[17.2 µM];nsP2pro conf qHTS=-27.9%[8.62 µM];HCV NS3 counter=i
CN[C@@H]1[C@@H](O)[C@@H](O[C@@H]2[C@@H](O)[C@H](OC3O[C@H](CN)[C@@H](O)[C@H](O)[C@H]3O)[C@@H](N)C[C@H]2NC(=O)[C@@H](O)CN)OC[C@]1(C)O (some centres undefined)	11.6%[10 µM]
CN[C@@H](C)C(=O)N1CCC(c2cc(N3CCOCC3)nc(C)n2)CC1	-5.0%
CC(C)(C)NC(=O)N1CCC(C(=O)Nc2ccc([S+](=O)([O-])Nc3nccs3)cc2)CC1	i
COC(=O)C1=CO[C@@H](O[C@@H]2O[C@H](CO)[C@@H](O)[C@H](O)[C@H]2O)[C@H]2[C@@H]1C=C[C@]21C=C([C@H](C)OC(=O)/C=C/c2ccc(O)cc2)C(=O)O1	1.65µM*	nsP2 cell sec=-29.1%[17.6 µM];CHIKV NSP2 FL=3.43µM*;Furin counterscr=-3.1%[17.3 µM];nsP2 NS23 pep=?;Papain counter=-10.3%[17.2 µM];nsP2pro conf qHTS=1.33µM*;HCV NS3 counter=?
O=C(COc1ccccc1Cl)N1CCN(CCc2ccncc2)CC1	-25.2%
Cc1[nH]nc(CCC(=O)N2CC[C@@H](NC(=O)c3cnccn3)[C@H](O)C2)c1C	-10.9%
CC(C)c1c(-c2cnn(C(C)(C)C)c2)nc2c(C#N)c[nH]n2c1=O	-4.0%
C=C1C(=O)OC2/C=C(\CO)CC/C=C(\C=O)C(O)C(OC(=O)C(C)CC)C12 (centres undefined)	-6.0%
Cc1cnn(-c2cc(N3CCC(n4cc(C5CCCC5)nn4)CC3)ncn2)c1	i
SMILES	nsP2pro primary	others
CC1CCC2C(C)(C)[C@H](O)CC[C@]2(C)C12Cc1c(O)cc3c(c1O2)CN(C(CCC(=O)O)C(=O)O)C3=O (some centres undefined)	-9.5%[10 µM]
CC(C)[C@@H]1NC(=O)[C@@H](C(C)C)OC(=O)[C@H](C(C)C)NC(=O)[C@H](C)OC(=O)[C@@H](C(C)C)NC(=O)[C@@H](C(C)C)OC(=O)[C@H](C(C)C)NC(=O)[C@H](C)OC(=O)[C@@H](C(C)C)NC(=O)[C@@H](C(C)C)OC(=O)[C@H](C(C)C)NC(=O)[C@H](C)OC1=O	28.5%
Cc1ccc(-c2csc(NC(=O)c3ccncc3NS(=O)(=O)c3ccc(C)cc3)n2)cc1	i
CCC[C@H](NC(=O)[C@@H]1[C@H]2CCC[C@H]2CN1C(=O)[C@@H](NC(=O)[C@@H](NC(=O)c1cnccn1)C1CCCCC1)C(C)(C)C)C(=O)C(=O)NC1CC1	3.94µM*!	nsP2 cell sec=172.5%;CHIKV NSP2 FL=11.6µM*;Furin counterscr=-4.4%;nsP2 NS23 pep=?;Papain counter=0.0259µM*;nsP2pro conf qHTS=3.57µM*;HCV NS3 counter=0.0517µM*
O=C(Nc1nc(-c2ccccc2)cs1)c1cccc(NS(=O)(=O)c2nccs2)c1	i
COc1ccc(-c2ccc(Nc3nc(-c4ccncc4)nc4ccccc34)cc2F)cc1F	2.3%
O=C(O)c1cccc(O)c1O	-20.5%
COc1ccc(/C=C/C(=O)O[C@H]2[C@@H]3C=CO[C@@H](O[C@@H]4O[C@H](CO)[C@@H](O)[C@H](O)[C@H]4O)[C@@H]3[C@@]3(CO)O[C@@H]23)cc1O	42.4%[10 µM]
CCCCOC(=O)C(=O)Nc1cccc(-c2nn[nH]n2)c1	-1.3%
O=C(Nc1ccc(=O)n2c1[C@@H]1C[C@@H](CN(C(=O)COc3ccccc3)C1)C2)c1ccccc1	-0.1%
O=C(Nc1cccc2cccnc12)c1ccc(N2C(=O)[C@@H]3C4C=CC(C4)[C@@H]3C2=O)cc1	-1.3%
Cc1ccc(-c2cc(C(=O)Nc3ccccc3Cl)c3ccccc3n2)cc1C	4.2%
CC(C)(O)C1OC1C1=CC(=O)C2(C)OC2C1O (centres undefined)	9.88µM*	nsP2 cell sec=-6.3%;CHIKV NSP2 FL=4.61µM*;Furin counterscr=-3.7%;nsP2 NS23 pep=?;Papain counter=10.3µM*;nsP2pro conf qHTS=5.04µM*;HCV NS3 counter=?
Cc1cc(C)cc(NC(=O)c2cnn(-c3ccc(C)c(C)c3)c2C2CCNCC2)c1	-16.0%
Nc1cc(NC(=O)Nc2nnc(-c3ccncc3)s2)ccc1Cl	i
Cc1cccc(-n2cnc3cc(C(=O)NC4CCCCC4)ccc32)c1	-9.3%
O=C(c1ccco1)N1CCN(C(=O)c2cnn(-c3cccc(F)c3)c2C2CCNCC2)CC1	-39.6%
Cc1cc(C(=O)CN2CCCC2)c(C)n1-c1ccc(F)cc1	5.56µM*!	nsP2 cell sec=-12.9%;CHIKV NSP2 FL=13.6%;Furin counterscr=-7.0%;nsP2 NS23 pep=-13.5%;Papain counter=-18.7%;nsP2pro conf qHTS=-1.0%;HCV NS3 counter=i
COCCNC(=O)Nc1ccc2nc(-c3cccs3)c(-c3cccs3)nc2c1	?	nsP2 cell sec=-3.8%;CHIKV NSP2 FL=33.8%;Furin counterscr=-9.9%;nsP2 NS23 pep=-9.6%;Papain counter=49.2%;nsP2pro conf qHTS=8.5%;HCV NS3 counter=i
OCCN1CCN(CCCN2c3ccccc3Sc3ccc(C(F)(F)F)cc32)CC1	25.0%
Fc1cccc(-c2nc3ccccc3s2)c1	-1.8%
CCc1cc(C(=O)N2CCN(c3ccccc3)CC2)no1	-1.8%
CN(C)CCc1c[nH]c2ccc(CN3CCN(C)S3(=O)=O)cc12	?	nsP2 cell sec=13.7%;CHIKV NSP2 FL=-3.5%;Furin counterscr=1.6%;nsP2 NS23 pep=-5.8%;Papain counter=0.5%;nsP2pro conf qHTS=-25.2%;HCV NS3 counter=i
C/C(=C\c1ccc(F)cc1)C1Nc2cccc3cccc(c23)N1	i
COC1(C(=O)N[C@@H](C)c2ccc(-n3cc(F)cn3)nc2)CCC(c2nc(C)cc(Nc3cc(C)[nH]n3)n2)CC1 (some centres undefined)	-1.9%
COc1cc(N2CCOCC2)ccc1Nc1ncc(Cl)c(Nc2ccccc2NS(C)(=O)=O)n1	-3.5%
